Assay results: PubChem BioAssay AID1851 (National Center for Advancing Translational Sciences (NCATS), 2009)
About 5,700 (36%) of roughly 16,000 compounds were called active. Roughly 24% stayed inconclusive and do not appear here. The list shows a part of the results. Values without a mark were called inactive. Calls come from the whole dose curve; as a rule, active = well fitted curve in the direction sought with a large enough effect; inconclusive = small, poorly fitted or top-dose-only effect, or effect the other way; inactive = no such curve, though single readings can be large or run the other way.

Molecular target: Cytochrome P450 1A2 (Homo sapiens) (UniProt P05177)
Sequence (P05177 whole entry, looked up): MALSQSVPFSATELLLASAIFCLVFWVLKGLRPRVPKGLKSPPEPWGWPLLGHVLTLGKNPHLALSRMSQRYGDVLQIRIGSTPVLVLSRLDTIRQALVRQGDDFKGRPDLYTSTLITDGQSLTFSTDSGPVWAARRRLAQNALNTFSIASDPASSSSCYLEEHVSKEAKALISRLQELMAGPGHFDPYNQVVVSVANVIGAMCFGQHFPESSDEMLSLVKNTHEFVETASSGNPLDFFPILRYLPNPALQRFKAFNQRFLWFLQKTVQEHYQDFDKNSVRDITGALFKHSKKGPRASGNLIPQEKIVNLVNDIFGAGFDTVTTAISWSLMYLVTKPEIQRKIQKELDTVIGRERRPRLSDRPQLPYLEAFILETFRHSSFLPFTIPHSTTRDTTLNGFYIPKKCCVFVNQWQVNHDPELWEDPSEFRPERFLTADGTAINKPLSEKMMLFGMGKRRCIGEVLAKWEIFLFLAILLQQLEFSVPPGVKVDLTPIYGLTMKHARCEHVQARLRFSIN
Assay: Cytochrome panel assay with activity outcomes
Settings: recombinant CYP, pro-luciferin dealkylation, luminescence, p450-cyp1a2; series mostly up to 57.1 µM; activity, negative = inhibition: at the top concentration
% is set by controls: 0 for no effect and ±100 for the full control effect.

Row | Compound | activity, negative = inhibition | AC50
1 | Nc1ccc(-c2nc3c(Cl)c(N)ccc3[nH]2)cc1 | – | 794 nM (active)
2 | CNc1nc(-c2ccoc2)nc2ccccc12 | – | 398 nM (active)
3 | CC(C)=CCC/C(C)=C/CO/N=C1/C[C@@H](O)[C@@H](O)[C@@H]2[C@@H]3C(=O)N(Cc4ccc5c(c4)OCO5)C(=O)[C@H]3CC[C@@H]12 | -3.81% [at 11.4 µM] | –
4 | Cn1c(=O)c(-c2cccs2)nc2cncnc21 | – | 1260 nM (active)
5 | Cc1ccc(C)c(NC(=O)C2CC3c4ccccc4C2c2ccccc23)c1 (stereo not given) | -5.49% | –
6 | C[N+]1(C)CCc2cc(O)c(O)cc2[C@H]1Cc1ccc(O)c(O)c1 | -12.1% [at 2.29 µM] | –
7 | O=C(NCCCc1ccccc1)c1cccs1 | – | 11200 nM (active)
8 | Cc1ccccc1CNc1ncnc2c1ncn2[C@@H]1O[C@@H](CO)[C@H](O)[C@@H]1O | -18.9% | –
9 | CN1CCN(c2ccnc(-c3ccoc3)n2)CC1 | – | 12600 nM (active)
10 | O=C(Nc1ccc(-c2cc3ccccc3oc2=O)c(Cl)c1)c1cccnc1 | 13.8% | –
11 | COc1cc(C2C(C(=O)c3ccc(C)o3)=C(O)C(=O)N2CCc2ccccc2)ccc1O (stereo not given) | -18.9% | –
12 | N[C@@H](Cc1ncccn1)C(=O)O | -7.74% [at 11.4 µM] | –
13 | COC(=O)C(Cc1ccc(OC(=O)c2ccc(C(F)(F)F)cc2)cc1)N1Cc2ccccc2C1=O (stereo not given) | -9.91% | –
14 | FC(F)(F)c1ccc(N2CCOCC2)c(Nc2nc3ccccc3n3cnnc23)c1 | – | 6310 nM (active)
15 | CCOC(=O)C(=CNc1cccc(C)c1C)C(=O)OCC | -19.1% | –
16 | c1ccc2c(N3CCNCC3)nc(-c3ccc4c(c3)OCO4)nc2c1 | – | 12600 nM (active)
17 | Br/C(=N\Nc1nn[nH]n1)c1ccncc1 | -5.24% [at 11.4 µM] | –
18 | Cc1c(C(=O)O)nc(/C=C\C(=O)O)[nH]c1=O | -6.61% [at 11.4 µM] | –
19 | Cc1ccc(NC(=O)CSCC(=O)Nc2ccc(N3CCOCC3)c(Cl)c2)cc1 | -17.7% | –
20 | Cc1ccc2nc(Nc3ccccc3O)nc(-c3ccccc3)c2c1 | – | 1780 nM (active)

Row | Compound | activity, negative = inhibition | AC50
21 | Cc1n[nH]c(C)c1N=Nc1cc(Cl)ccc1Cl | – | 178 nM (active)
22 | CCOC(=O)c1c(NC(=O)C2C3CCC(O3)C2C(=O)O)sc(C)c1-c1ccc(C)cc1 (stereo not given) | 9.59% | –
23 | N#Cc1cccc(NC(=O)N2CCC3(CC2)CCN(C(=O)c2cccc(F)c2)CC3)c1 | -1.29% | –
24 | Cc1noc(C)c1C(=O)N1CCC2(CCN(Cc3ccccc3)CC2)CC1 | -5.81% | –
25 | CC(=O)N(CC(=O)O)c1ccccc1C(=O)O | 1.47% | –
26 | N#CC(C#N)=CNCCN1CCN(C=C(C#N)C#N)CC1 | -15.4% [at 2.29 µM] | –
27 | CCOc1ncccc1C(=O)OCC(=O)Nc1cc(C)ccc1C | – | 10000 nM (active)
28 | CCN(CC)c1ncnc2c1sc1nc(C)cc(C)c12 | – | 1410 nM (active)
29 | COc1cc(CC(=O)O)c(C(C)=O)cc1OC | -23% | –
30 | Cc1sc(NC(=O)c2ccco2)c(C(c2cccnc2)N2CCN(C)CC2)c1C (stereo not given) | -7.13% | –
31 | CCOc1cccc2cc(C(N)=O)c(=NCc3ccccc3)oc12 | – | 2240 nM (active)
32 | O=C(CN1CCN(CC(=O)Nc2ccccc2Cl)CC1)Nc1ccc2c(c1)OCCO2 | -49.9% | –
33 | Cc1cc(C)cc(N2C(=O)CC(Sc3nnnn3-c3ccccc3)C2=O)c1 (stereo not given) | -14.5% | –
34 | COc1ccccc1-c1cncnc1NCc1cccs1 | – | 3160 nM (active)
35 | CCOC(=O)c1sc(NC(=O)CSc2nc(C)cc(C)n2)c(C#N)c1C | – | 10000 nM (active)
36 | C=CCn1c(NCc2ccccc2)nc2ccccc21 | – | 10000 nM (active)
37 | C[C@H]1[C@H](C)OC(=O)C[C@H](O)C[C@H](O)C[C@H](O)CC[C@H](O)[C@H](O)CC(=O)C[C@H](O)[C@H](C(=O)O)[C@H](O)C[C@H](O[C@@H]2O[C@@H](C)[C@H](O)[C@@H](N)[C@@H]2O)C=CC=CC=CC=CCCC=CC=C[C@@](C)(O)[C@H]1O | 12.4% [at 11.4 µM] | –
38 | Cc1ccc(OCC(=O)N2CCN(c3ccc([N+](=O)[O-])c(N4CCOCC4)c3)CC2)cc1 | -14% | –
39 | Cn1c(=O)c2[nH]c(C3CCCC3)nc2n(C)c1=O | – | 12600 nM (active)
40 | O=C1NC(=O)C(c2ccccc2)(c2ccccc2)N1 | -10.8% | –

Row | Compound | activity, negative = inhibition | AC50
41 | C=C(C)C(=O)N1CC2(CC(c3cccc(NC(=O)c4ccccc4)c3)=NO2)C[C@@H]1C(N)=O (stereo not given in full) | -6.75% | –
42 | O=C1C=C(NCCN2CCOCC2)CC(c2ccccc2)C1 (stereo not given) | -25.1% | –
43 | CC/C(=N/Nc1ccccc1)c1cnnc(SC)n1 | – | 10000 nM (active)
44 | COc1ccc(CNC(=O)/C=C/c2ccc(OCCCF)cc2)cc1 | -5.44% | –
45 | COC(=O)C/C=C\[C@@H](C)[C@@H](/C=N\O[C@@H](C)c1cn([C@H]2COC[C@H]2O)nn1)OC | 9.97% [at 11.4 µM] | –
46 | CC(=O)N1CCN(S(=O)(=O)c2ccccc2)C1c1ccccc1 (stereo not given) | 5.89% | –
47 | CCOC(=O)CCN1C(=O)[C@H]2[C@H]3[C@H](O)[C@H](O)C/C(=N/OCC(C)C)[C@@H]3CC[C@@H]2C1=O | -8.45% [at 11.4 µM] | –
48 | Cc1ccccc1-c1nccc(-n2ccnc2)n1 | – | 79.4 nM (active)
49 | CC1=c2c(oc3cc(O)c(Nc4c(C)cc(O)cc4O)c(C)c23)=CC(=O)C1=Nc1c(C)cc(O)cc1O | – | 3160 nM (active)
50 | CCOc1[nH]n(-c2ccc(Cl)cc2)c(=O)c1C=Nc1ccc(Cl)cc1 | – | 2820 nM (active)
51 | C/C(C[n+]1ccccc1)=N\N=C(N)N | -9.68% [at 11.4 µM] | –
52 | CC(C)C[C@H](NC(=O)[C@@H]1O[C@H]1C(=O)O)C(=O)NCCCCN=C(N)N | -9.37% | –
53 | Cc1ccc(Sc2nc(C)cc(C)c2S(C)(=O)=O)cc1 | – | 10000 nM (active)
54 | Nc1ccc(N=Nc2ccc(-c3ccc(O)cc3)cc2)c2ccc(S(=O)(=O)O)cc12 | -17.8% [at 2.29 µM] | –
55 | COc1ccc2[nH]cc(CCNc3cc(-c4cccc(C#N)c4)ncn3)c2c1 | – | 794 nM (active)
56 | Cc1noc(C)c1-c1nccc(-n2ccnc2)n1 | – | 200 nM (active)
57 | O=C(COc1ccc([N+](=O)[O-])cc1)NN=C1CCCC1 | – | 12600 nM (active)
58 | CCNc1ncc2ncc(=O)n(CCc3ccccc3)c2n1 | – | 1000 nM (active)
59 | COC(=O)C1=C(N)Oc2cc(C)n(CC3CCCO3)c(=O)c2C1c1ccccc1OC (stereo not given) | -25.1% | –
60 | O=c1c(-c2ccc(F)cc2)nc2cnc(N3CCNCC3)nc2n1C1CC1 | – | 2510 nM (active)
